Experimental data as given in PubChem BioAssay (NCI).
About 79,000 compounds went through this panel and 15% of them were active in at least one assay; those are over-represented in the sample as a whole. Calls of active or inactive are those of the source. Cut-off read from the data, not from the text of the source: active = growth inhibition above about 70%; inactive = the rest.

Experiments:
[1] = NCI Yeast Anticancer Drug Screen. Data for the rad52 strain (AID 147);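 note: 0% = growth of vehicle-treated control cultures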; conditions: S. cerevisiae rad52 mutant growth inhibition, active compounds read high
Summary of the method: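 DNA repair-defective yeast; compound exposure; growth scored against vehicle controls.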

[2] = NCI Yeast Anticancer Drug Screen. Data for the wt1 strain (AID 149);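 note: 0% = growth of vehicle-treated wt1 cultures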; conditions: S. cerevisiae wt1 strain (SPY 50644) growth inhibition, active compounds read high
Summary of the method: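 Measured: growth of wt1 yeast under compound versus vehicle treatment, reported as inhibition.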

[3] = NCI Yeast Anticancer Drug Screen. Data for the rad50EPP+ strain (AID 151);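 note: 0% = growth of vehicle-treated control cultures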; conditions: S. cerevisiae rad50 mutant strain, active compounds read high
Summary of the method: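 rad50EPP+ yeast treated with test compounds. Readout: growth vs vehicle control.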

[4] = NCI Yeast Anticancer Drug Screen. Data for the mgt1 strain (AID 153); conditions: S. cerevisiae mgt1 mutant growth inhibition, active compounds read high
Summary of the method: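 Growth inhibition relative to vehicle controls was scored for the mgt1 yeast strain after compound exposure.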

[5] = NCI Yeast Anticancer Drug Screen. Data for the rad50 strain (AID 155);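 note: 0% = growth of vehicle-only cultures of the same strain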; conditions: S. cerevisiae rad50 strain growth inhibition, active compounds read high
Summary of the method: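 Growth of the mutant yeast was measured after compound exposure and referenced to vehicle-treated cultures.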

[6] = NCI Yeast Anticancer Drug Screen. Data for the mec2-1 strain (AID 157); conditions: S. cerevisiae mec2-1 strain, active compounds read high
Summary of the method: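 Growth inhibition is read against vehicle-treated controls after compound exposure of the mec2-1 yeast strain, which is defective in DNA damage repair or cell cycle control.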

[7] = NCI Yeast Anticancer Drug Screen. Data for the rad14 strain (AID 159);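 note: 0% = growth of vehicle-treated control cultures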; conditions: S. cerevisiae rad14 strain growth inhibition, active compounds read high
Summary of the method: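 Here, inhibition of yeast growth was measured after compound exposure, using a strain with a genetic defect in DNA damage repair and vehicle-treated cultures as the reference.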

[8] = NCI Yeast Anticancer Drug Screen. Data for the sgs1 mgt1 strain (AID 161);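 note: 0% = growth of cultures given vehicle only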; conditions: S. cerevisiae sgs1 mgt1 strain, active compounds read high
Summary of the method: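 Yeast cells carrying a defined DNA-repair defect were exposed to test compounds. Growth inhibition was measured relative to vehicle-treated controls.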

[9] = NCI Yeast Anticancer Drug Screen. Data for the cln2 rad14 strain (AID 165);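 note: 0% = growth equal to vehicle treated cultures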; conditions: S. cerevisiae cln2 rad14 strain, active compounds read high
Summary of the method: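 Growth inhibition, relative to vehicle-treated controls, is the read-out. The test organism is a yeast strain with defined genetic alterations, cln2 rad14.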

[10] = NCI Yeast Anticancer Drug Screen. Data for the bub3 strain (AID 167); conditions: S. cerevisiae bub3 mutant strain, active compounds read high
Summary of the method: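 Whole-cell yeast assay. The mutant strain was incubated with compounds, and growth inhibition was determined by comparison with vehicle-treated cells.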

[11] = NCI Yeast Anticancer Drug Screen. Data for the wt2 strain (AID 169);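 note: 0% = growth of vehicle-treated yeast cultures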; conditions: S. cerevisiae wt2 strain growth inhibition, active compounds read high
Summary of the method: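 Compound exposure of yeast; growth compared with vehicle controls; inhibition reported.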

[12] = NCI Yeast Anticancer Drug Screen. Data for the mlh1 strain (AID 171);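 note: 0% = growth of vehicle-treated control cultures of the same strain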; conditions: S. cerevisiae mlh1 strain growth inhibition, active compounds read high
Summary of the method: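 Compounds are applied to a genetically altered yeast strain, and its growth is compared with that of vehicle-treated cultures to give percent inhibition.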

[13] = NCI Yeast Anticancer Drug Screen. Data for the sgs1 strain (AID 173);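 note: 0% = growth of vehicle-only control cultures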; conditions: S. cerevisiae sgs1 mutant, active compounds read high
Summary of the method: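 Compounds applied to genetically altered yeast; growth compared with vehicle-treated cultures to give % inhibition.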

[14] = NCI Yeast Anticancer Drug Screen. Data for the mlh1 rad18 strain (AID 175); conditions: S. cerevisiae mlh1 rad18 strain growth inhibition, active compounds read high
Summary of the method: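 Cells of a genetically altered yeast strain, deficient in DNA damage repair, were treated with compound. Their growth was then compared with that of vehicle-treated cultures to give inhibition.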

[15] = NCI Yeast Anticancer Drug Screen. Data for the rad18 strain (AID 177); conditions: S. cerevisiae rad18 mutant growth inhibition, active compounds read high
Summary of the method: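 Compounds are applied to a repair-deficient yeast strain, and growth is compared with that of vehicle-treated cultures to give percent inhibition.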

[16] = at 5.0 µM (retest, dose inferred, filed as 0.5)
[17] = at 50.0 µM (retest, dose inferred, filed as 5.0)

Measured: growth inhibition

Cc1cc(Cl)ccc1NC(=O)/C(Cl)=C(/Cl)C(=O)O
inactive: [1]; at 1.2 µM 2% | [1]; at 3.7 µM 6% | [1]; at 11.0 µM 21% | [2]; at 1.2 µM 0% | [2]; at 3.7 µM -1% | [2]; at 11.0 µM 0% | [2]; at 33.0 µM 11% | [3]; at 1.2 µM 5% | [3]; at 3.7 µM 11% | [3]; at 11.0 µM 25% | [4]; at 1.2 µM 0% | [4]; at 3.7 µM 5% | [4]; at 11.0 µM 8% | [4]; at 33.0 µM 29% | [5]; at 1.2 µM 1% | [5]; at 3.7 µM 6% | [5]; [16] -1% | [5]; at 11.0 µM 16% | [5]; [17] 22% | [6]; at 1.2 µM 3% | [6]; at 3.7 µM 6% | [6]; [16] 3% | [6]; at 11.0 µM 11% | [6]; at 33.0 µM 51% | [6]; [17] 23% | [7]; at 1.2 µM 2% | [7]; at 3.7 µM 5% | [7]; at 11.0 µM 13% | [7]; at 33.0 µM 34% | [8]; [16] 0% | [8]; [17] 37% | [9]; [16] -4% | [9]; [17] 11% | [10]; at 1.2 µM 2% | [10]; at 3.7 µM 4% | [10]; [16] 3% | [10]; at 11.0 µM 12% | [10]; at 33.0 µM 56% | [10]; [17] 37% | [11]; at 1.2 µM 0% | [11]; at 3.7 µM 1% | [11]; at 11.0 µM 5% | [11]; at 33.0 µM 18% | [12]; at 1.2 µM -1% | [12]; at 3.7 µM 2% | [12]; at 11.0 µM 5% | [12]; at 33.0 µM 22% | [13]; at 1.2 µM 2% | [13]; at 3.7 µM 2% | [13]; at 11.0 µM 11% | [13]; at 33.0 µM 55% | [14]; [16] 0% | [14]; [17] 17% | [15]; at 1.2 µM -2% | [15]; at 3.7 µM 0% | [15]; at 11.0 µM 11% | [15]; at 33.0 µM 30%
active: [1]; at 33.0 µM 70% | [1]; at 100.0 µM 99% | [2]; at 100.0 µM 99% | [3]; at 33.0 µM 78% | [3]; at 100.0 µM 99% | [4]; at 100.0 µM 100% | [5]; at 33.0 µM 81% | [5]; at 50.0 µM 99.5% | [5]; at 100.0 µM 99% | [6]; at 50.0 µM 97.7% | [6]; at 100.0 µM 100% | [7]; at 100.0 µM 100% | [8]; at 50.0 µM 99.7% | [9]; at 50.0 µM 98.8% | [10]; at 50.0 µM 99.6% | [10]; at 100.0 µM 99% | [11]; at 100.0 µM 100% | [12]; at 100.0 µM 100% | [13]; at 100.0 µM 99% | [14]; at 50.0 µM 99.3% | [15]; at 100.0 µM 99%

CCC(=O)C1=C(O)c2cc(OC)ccc2CC1C(=O)OC (stereo unspecified)
inactive: [1]; at 1.2 µM -1% | [1]; at 3.7 µM 2% | [1]; at 11.0 µM 7% | [1]; at 33.0 µM 16% | [1]; at 100.0 µM 43% | [2]; at 1.2 µM 0% | [2]; at 3.7 µM 5% | [2]; at 11.0 µM 4% | [2]; at 33.0 µM 6% | [2]; at 100.0 µM 19% | [3]; at 1.2 µM 2% | [3]; at 3.7 µM 6% | [3]; at 11.0 µM 43% | [4]; at 1.2 µM -2% | [4]; at 3.7 µM -1% | [4]; at 11.0 µM 4% | [4]; at 33.0 µM 10% | [4]; at 100.0 µM 19% | [5]; at 1.2 µM -1% | [5]; at 3.7 µM -1% | [5]; [16] -9% | [5]; at 11.0 µM 6% | [5]; at 33.0 µM 4% | [5]; at 50.0 µM 13.1% | [5]; at 100.0 µM 28% | [6]; at 1.2 µM -1% | [6]; at 3.7 µM -4% | [6]; [16] -5% | [6]; at 11.0 µM -1% | [6]; at 33.0 µM 13% | [6]; [17] -1% | [6]; at 50.0 µM 13.2% | [6]; at 100.0 µM 35% | [7]; at 1.2 µM 2% | [7]; at 3.7 µM 6% | [7]; at 11.0 µM 11% | [7]; at 33.0 µM 19% | [7]; at 100.0 µM 35% | [8]; [16] -3% | [8]; at 50.0 µM 24% | [9]; [16] -5% | [9]; [17] 20% | [9]; at 50.0 µM 4.75% | [10]; at 1.2 µM -7% | [10]; at 3.7 µM -8% | [10]; [16] 7% | [10]; at 11.0 µM -9% | [10]; at 33.0 µM 2% | [10]; at 50.0 µM 38.9% | [10]; at 100.0 µM 15% | [11]; at 1.2 µM -2% | [11]; at 3.7 µM 3% | [11]; at 11.0 µM 8% | [11]; at 33.0 µM 14% | [11]; at 100.0 µM 30% | [12]; at 1.2 µM -5% | [12]; at 3.7 µM -1% | [12]; at 11.0 µM 2% | [12]; at 33.0 µM 10% | [12]; at 100.0 µM 26% | [14]; [16] 16% | [14]; at 50.0 µM 31.4% | [15]; at 1.2 µM -1% | [15]; at 3.7 µM -3% | [15]; at 11.0 µM 2% | [15]; at 33.0 µM 8% | [15]; at 100.0 µM 21%
active: [3]; at 33.0 µM 73% | [3]; at 100.0 µM 86% | [5]; [17] 73% | [8]; [17] 89% | [10]; [17] 78% | [14]; [17] 90%

CC(C)CCC[C@@H](C)[C@H]1CC[C@H]2[C@@H]3CC[C@H]4C[C@H](N)CC[C@]4(C)[C@H]3CC[C@]12C
inactive: [1]; at 1.2 µM -2% | [1]; at 3.7 µM 2% | [1]; at 11.0 µM -3% | [1]; at 33.0 µM -7% | [1]; at 100.0 µM -6% | [2]; at 1.2 µM -1% | [2]; at 3.7 µM 0% | [2]; at 11.0 µM -3% | [2]; at 33.0 µM -2% | [2]; at 100.0 µM 1% | [3]; at 1.2 µM 0% | [3]; at 3.7 µM 2% | [3]; at 11.0 µM 7% | [3]; at 33.0 µM 7% | [3]; at 100.0 µM 7% | [4]; at 1.2 µM -3% | [4]; at 3.7 µM -2% | [4]; at 11.0 µM -2% | [4]; at 33.0 µM -2% | [4]; at 100.0 µM 2% | [5]; at 1.2 µM 1% | [5]; at 3.7 µM 4% | [5]; [16] -19% | [5]; at 11.0 µM 4% | [5]; at 33.0 µM -2% | [5]; [17] 49% | [5]; at 50.0 µM 27.1% | [5]; at 100.0 µM -2% | [6]; at 1.2 µM 0% | [6]; at 3.7 µM -1%
